Experimental data taken from PubChem BioAssay (EPA / NIEHS).
Active and inactive are the calls of the source. How the source made its calls: active means hit-call score of the fitted dose curve at least 0.9, where 1 is the maximum; inactive means score below 0.9.

target: Myc proto-oncogene protein (Homo sapiens) (UniProt P01106); assay: ATG_Myc_CIS: Attagene CIS-FACTORIAL HepG2 Assay for human Myelocytomatosis (Myc) Proto-Oncogene Transcription Factor (AID 2282990); conditions: HepG2, Attagene cis-reporter transcription factor activity; actives raise or lower the signal
Protocol: ATG_CIS is a cell-based, multiplexed-readout assay that uses HepG2, a human liver cell line, with measurements taken at 24 hours after chemical dosing in a 24-well plate.ATG_Myc_CIS is one of 52 assay component(s) measured or calculated from the ATG_CIS assay. It is designed to make measurements of mRNA induction, a form of inducible reporter, as detected with fluorescence intensity signals by Reverse transcription polymerase chain reaction (RT-PCR) and Capillary electrophoresis technology.Data from the assay component ATG_Myc_CIS was analyzed into 1 assay endpoint. This assay endpoint, ATG_Myc_CIS, was analyzed with bidirectional fitting relative to DMSO as the negative control and baseline of activity. Using a type of inducible reporter, measures of mRNA for gain or loss-of-signal activity can be used to understand the reporter gene at the transcription factor-level as they relate to the gene MYC. Furthermore, this assay endpoint can be referred to as a primary readout, because this assay has produced multiple assay endpoints where this one serves a reporter gene function. To generalize the intended target to other relatable targets, this assay endpoint is annotated to the dna binding intended target family, where the subfamily is basic helix-loop-helix leucine zipper.
Human liver HepG2 cells are transiently transfected with multiple reporter transcription units (MRTUs) in 6-well plates using FuGene 6 reagent (Roche; 3 ml FuGene/1 mg DNA). The MRTU constructs are regulated by a cis-regulating element (promoter). […] A major difference between the CIS and TRANS system is that in CIS activities of endogenous TFs are measured, whereas the TRANS assay evaluates changes in activities of exogenous, chimeric NR-Gal4 proteins. […] At the end of 24 hour incubation, total RNA was isolated using TriZol reagent (Invitrogen). The isolated RNA is then reverse-transcribed using oligo(dT) primer and Mo-MLV reverse transcriptase (Invitrogen) with DNAse I (Ambion) treatment for 30 min. The one-tenth of the produced cDNA was amplified by PCR using Taq DNA polymerase (Invitrogen) and two reporter sequence-specific primers. The PCR products were fluorescently labeled by primer extension with 6-arboxyfluorescein (6-FAM) 5'-labeled reporter sequence-specific primer (2 min at 95 C, 20 s at 68 C and 10 min at 72 C) and these products were digested with 5U of HpaI (New England Biolabs) for 2h at 37 C. The fragments were purified using Qiaquick PCR columns (Qiagen), analyzed on an ABI 3130xL genetic analyzer (Applied Biosystems) with peak positions identified by using a set of X-rhodamine (ROX)-labeled MapMarker1000 molecular weight standards (BioVentures). The raw capillary electrophoresis data was processed using Attagraph software (Attagene).

Chain of Myc proto-oncogene protein (Homo sapiens) (P01106 whole entry, looked up): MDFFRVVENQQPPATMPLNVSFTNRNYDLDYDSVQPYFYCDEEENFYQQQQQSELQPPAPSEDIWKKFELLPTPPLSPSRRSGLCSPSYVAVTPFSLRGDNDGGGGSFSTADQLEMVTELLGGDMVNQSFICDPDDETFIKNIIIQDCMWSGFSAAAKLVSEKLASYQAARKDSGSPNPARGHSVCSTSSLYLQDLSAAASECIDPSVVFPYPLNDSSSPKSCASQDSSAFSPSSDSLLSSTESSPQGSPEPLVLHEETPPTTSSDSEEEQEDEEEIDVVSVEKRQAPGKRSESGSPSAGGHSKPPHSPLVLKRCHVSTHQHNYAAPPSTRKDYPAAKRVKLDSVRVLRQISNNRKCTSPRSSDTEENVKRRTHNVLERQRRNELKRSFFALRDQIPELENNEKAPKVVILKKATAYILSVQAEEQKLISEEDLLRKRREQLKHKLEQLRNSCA

Structure (SMILES) | outcome | AC50
CCCCCCCCCCCCCOS(=O)(=O)O | inactive | 
CC(C)C1CCC(O)CC1 (stereo not given) | inactive | 
COC(=O)Cc1cccc2ccccc12 | inactive | 
NC(N)=NC(=O)c1nc(Cl)c(N)nc1N | inactive | 
O=S(=O)(O)c1ccc(O)c2ncccc12 | inactive | 
CC(C)=CCCC(C)=CCCC(C)=CCO | inactive | 
CC(C)=CCO | inactive | 
C[C@]12CC[C@H]3[C@@H](CCC4=CC(=O)CC[C@@]43C)[C@@H]1CC[C@@H]2C(=O)CO | inactive | 
CC(C)(C)c1n[nH]c(=S)n(N)c1=O | inactive | 
OCCCCCO | inactive | 
COC(=O)C1=C(C)NC(C)=C(C(=O)OCCN(C)Cc2ccccc2)C1c1cccc([N+](=O)[O-])c1 (stereo not given) | inactive | 
CN1[C@@H]2CC(OC(=O)[C@H](CO)c3ccccc3)C[C@H]1[C@@H]1O[C@@H]12 (stereo not given in full) | inactive | 
C=COCCOCCOCCOC=C | inactive | 
C/C=C(\C)C(=O)OCc1ccccc1 | inactive | 
CCOC(=O)c1ccccc1OC | inactive | 
Cc1ccc2ccccc2n1 | inactive | 
O=C1CCCCCCCCCCCCCCO1 | inactive | 
CCCCCCCCCCCCN(CCCCCCCCCCCC)CCCCCCCCCCCC | inactive | 
CC(=O)C=CC1=C(C)CCCC1(C)C | inactive | 
O=C1O[C@@H]2[C@@H](O)[C@H](O)O[C@@H]2[C@H]1O | inactive | 

Structure (SMILES) | outcome | AC50
CC(C)=CCC[C@](C)(O)[C@@H]1CC=C(C)CC1 | inactive | 
Cc1ccc(S)cc1 | inactive | 
O=C(O)CCCCC1CCSS1 (stereo not given) | inactive | 
C=CC(C)(O)CCC=C(C)CCC=C(C)C (stereo not given) |  | 181 µM (active)
NCCCN1CCOCC1 | inactive | 
CNC[C@H](O)c1cccc(O)c1 | inactive | 
CCCCCCCCCCCCCCCC(=O)OC[C@H](O)[C@H]1OC(=O)C(O)=C1O | inactive | 
CCCCCCOC(=O)CC | inactive | 
CC(C)=CCC/C(C)=C/COC=O | inactive | 
CC(CCO)CCCC(C)(C)O (stereo not given) | inactive | 
Nc1cc([N+](=O)[O-])ccc1O | inactive | 
Clc1sc(Cl)c(Cl)c1Cl | inactive | 
NC(=O)c1ccccc1Cl | inactive | 
CC(=O)OCc1ccc2c(c1)OCO2 | inactive | 
CN(C)CCOCCN(C)C | inactive | 
CCCCCCCCCCCCCCCCCC(=O)OCC(CC)CCCC (stereo not given) | inactive | 
C=C[C@@H](C)CCC=C(C)C | inactive | 
CC(C)(C)c1cc(CCC(=O)NN)cc(C(C)(C)C)c1O | inactive | 
C=C(C)C(=O)NCCCN(C)C | inactive | 
CCC(=O)OCCC(C)CCC=C(C)C (stereo not given) | inactive | 
